# Results taken from paper PMC7862700, “An all-to-all approach to the identification of sequence-specific readers for epigenetic DNA modifications on cytosine”.
# Key:
# Assay in all cases: DAPPL (digital affinity profiling via proximity ligation, sequencing); 10 mM Tris-HCl pH 7.5, 50 mM NaCl, 1 mM DTT, 4% glycerol, room temperature, 30 min; GST-TFs on glutathione beads, 16-mer random dsDNA library, 0.1% formaldehyde crosslink after washing; high values mean tight binding
# FEV = molecular target: T1, FEV (Homo sapiens, UniProt Q99581 1-238); conditions: protein: recombinant; tags: N-terminal GST; dsDNA, one strand shown
# T1 sequence: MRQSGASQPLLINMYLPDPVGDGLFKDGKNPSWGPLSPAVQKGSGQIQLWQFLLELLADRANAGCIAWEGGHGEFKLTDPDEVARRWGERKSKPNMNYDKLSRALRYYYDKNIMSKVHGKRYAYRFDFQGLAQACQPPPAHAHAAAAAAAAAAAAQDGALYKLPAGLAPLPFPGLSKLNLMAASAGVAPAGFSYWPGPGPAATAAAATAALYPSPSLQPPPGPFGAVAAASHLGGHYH
# Summary of the method: (§1)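 Binding signal is defined as a hexamer's read frequency for one factor over its frequency for the tag-only sample. To obtain reads, GST-fused human transcription factors were expressed in yeast, captured on glutathione beads, barcoded with DNA and pooled with that sample. Pools met 200 nmole of a 16-mer random double-stranded DNA library in Tris/NaCl/DTT/glycerol buffer for 30 min at room temperature before washing, 0.1% formaldehyde crosslinking, proximity ligation (BsaI/T4 ligase, 1 h, 37 °C), PCR and Illumina NextSeq500 sequencing.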
# ETV5 = ETV5 (Homo sapiens, UniProt P41161 1-510); conditions: protein: recombinant; tags: N-terminal GST; dsDNA, one strand shown
# Summary of the method: as §1
# HSF1 = HSF1 (Homo sapiens, UniProt Q00613 1-529); conditions: protein: recombinant; tags: N-terminal GST; chain copies: 3; dsDNA, one strand shown
# Summary of the method: as §1
# SPIC = molecular target: T2, SPIC (Homo sapiens, UniProt Q8N5J4 1-248); conditions: protein: recombinant; tags: N-terminal GST; dsDNA, one strand shown
# T2 sequence: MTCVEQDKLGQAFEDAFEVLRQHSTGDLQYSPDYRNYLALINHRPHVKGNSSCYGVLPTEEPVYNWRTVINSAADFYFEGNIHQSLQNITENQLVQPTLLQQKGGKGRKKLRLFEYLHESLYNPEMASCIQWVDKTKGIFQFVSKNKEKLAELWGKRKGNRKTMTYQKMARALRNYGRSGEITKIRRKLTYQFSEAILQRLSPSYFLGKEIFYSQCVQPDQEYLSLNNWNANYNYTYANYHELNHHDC
# Summary of the method: as §1
# ELF4 = ELF4 (Homo sapiens, UniProt Q99607 1-663); conditions: protein: recombinant; tags: N-terminal GST; dsDNA, one strand shown
# Summary of the method: as §1
# ELK4 = molecular target: T3, ELK4 (Homo sapiens, UniProt P28324-2 1-405); conditions: protein: recombinant; tags: N-terminal GST; dsDNA, one strand shown
# T3 sequence: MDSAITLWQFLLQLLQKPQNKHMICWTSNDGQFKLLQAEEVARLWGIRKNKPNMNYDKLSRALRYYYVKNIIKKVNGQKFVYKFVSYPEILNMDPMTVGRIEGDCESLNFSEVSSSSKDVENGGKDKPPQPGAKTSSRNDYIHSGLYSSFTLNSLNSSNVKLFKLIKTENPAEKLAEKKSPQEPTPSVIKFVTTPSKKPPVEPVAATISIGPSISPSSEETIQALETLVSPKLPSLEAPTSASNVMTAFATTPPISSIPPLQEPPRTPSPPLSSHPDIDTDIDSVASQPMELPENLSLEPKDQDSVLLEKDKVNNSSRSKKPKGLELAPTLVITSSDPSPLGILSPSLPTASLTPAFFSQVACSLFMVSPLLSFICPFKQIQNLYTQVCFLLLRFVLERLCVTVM
# Summary of the method: as §1
# ETV2 = molecular target: T4, ETV2 (Homo sapiens, UniProt O00321 1-342); conditions: protein: recombinant; tags: N-terminal GST; dsDNA, one strand shown
# T4 sequence: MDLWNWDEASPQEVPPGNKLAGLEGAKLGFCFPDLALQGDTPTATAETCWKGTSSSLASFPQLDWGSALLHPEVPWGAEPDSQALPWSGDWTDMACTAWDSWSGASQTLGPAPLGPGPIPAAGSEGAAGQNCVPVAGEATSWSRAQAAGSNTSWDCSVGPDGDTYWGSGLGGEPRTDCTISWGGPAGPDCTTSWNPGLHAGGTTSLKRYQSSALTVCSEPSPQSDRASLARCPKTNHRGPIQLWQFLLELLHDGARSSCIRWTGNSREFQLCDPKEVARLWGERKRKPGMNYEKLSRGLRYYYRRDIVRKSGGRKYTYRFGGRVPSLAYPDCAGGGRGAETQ
# Summary of the method: as §1
# ELF3 = molecular target: T5, ELF3 (Homo sapiens, UniProt P78545 1-371); conditions: protein: recombinant; tags: N-terminal GST; dsDNA, one strand shown
# T5 sequence: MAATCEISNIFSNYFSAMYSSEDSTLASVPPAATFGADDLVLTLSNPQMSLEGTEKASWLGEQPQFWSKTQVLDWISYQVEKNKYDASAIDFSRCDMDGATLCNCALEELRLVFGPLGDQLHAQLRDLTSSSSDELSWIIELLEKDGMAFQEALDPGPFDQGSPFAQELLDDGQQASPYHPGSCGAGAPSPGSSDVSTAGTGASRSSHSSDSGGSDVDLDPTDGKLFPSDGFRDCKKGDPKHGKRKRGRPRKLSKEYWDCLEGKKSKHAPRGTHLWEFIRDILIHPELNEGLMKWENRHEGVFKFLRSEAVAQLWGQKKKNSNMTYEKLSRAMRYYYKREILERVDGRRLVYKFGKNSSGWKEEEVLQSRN
# Summary of the method: as §1
# CRX = CRX (Homo sapiens, UniProt O43186 1-299); conditions: protein: recombinant; tags: N-terminal GST; dsDNA, one strand shown
# Summary of the method: as §1
# ETV1 = ETV1 (Homo sapiens, UniProt P50549 1-477); conditions: protein: recombinant; tags: N-terminal GST; dsDNA, one strand shown
# Summary of the method: as §1
# Sequence of CRX (O43186 whole entry): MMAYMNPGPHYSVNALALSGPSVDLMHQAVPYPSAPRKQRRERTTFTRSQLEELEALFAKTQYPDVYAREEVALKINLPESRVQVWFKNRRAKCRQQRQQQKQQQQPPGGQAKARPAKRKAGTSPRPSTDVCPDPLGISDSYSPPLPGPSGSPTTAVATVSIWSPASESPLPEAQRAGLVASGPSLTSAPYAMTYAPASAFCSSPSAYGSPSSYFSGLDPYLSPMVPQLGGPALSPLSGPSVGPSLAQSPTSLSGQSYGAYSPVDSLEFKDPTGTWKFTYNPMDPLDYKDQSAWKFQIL
# Sequence of ETV1 (P50549 whole entry): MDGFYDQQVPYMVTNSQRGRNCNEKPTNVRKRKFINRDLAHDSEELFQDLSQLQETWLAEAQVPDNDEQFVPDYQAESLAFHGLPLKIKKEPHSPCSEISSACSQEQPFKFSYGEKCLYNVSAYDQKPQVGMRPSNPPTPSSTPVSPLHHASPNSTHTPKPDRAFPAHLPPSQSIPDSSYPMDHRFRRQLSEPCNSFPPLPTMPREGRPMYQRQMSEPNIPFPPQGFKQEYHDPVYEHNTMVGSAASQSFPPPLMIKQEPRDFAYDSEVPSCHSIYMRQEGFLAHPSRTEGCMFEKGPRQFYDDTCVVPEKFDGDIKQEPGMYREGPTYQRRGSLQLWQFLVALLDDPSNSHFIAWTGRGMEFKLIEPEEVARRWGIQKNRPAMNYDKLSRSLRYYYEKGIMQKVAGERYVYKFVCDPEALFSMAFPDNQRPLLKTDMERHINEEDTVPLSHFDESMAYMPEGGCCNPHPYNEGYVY
# Sequence of ETV5 (P41161 whole entry): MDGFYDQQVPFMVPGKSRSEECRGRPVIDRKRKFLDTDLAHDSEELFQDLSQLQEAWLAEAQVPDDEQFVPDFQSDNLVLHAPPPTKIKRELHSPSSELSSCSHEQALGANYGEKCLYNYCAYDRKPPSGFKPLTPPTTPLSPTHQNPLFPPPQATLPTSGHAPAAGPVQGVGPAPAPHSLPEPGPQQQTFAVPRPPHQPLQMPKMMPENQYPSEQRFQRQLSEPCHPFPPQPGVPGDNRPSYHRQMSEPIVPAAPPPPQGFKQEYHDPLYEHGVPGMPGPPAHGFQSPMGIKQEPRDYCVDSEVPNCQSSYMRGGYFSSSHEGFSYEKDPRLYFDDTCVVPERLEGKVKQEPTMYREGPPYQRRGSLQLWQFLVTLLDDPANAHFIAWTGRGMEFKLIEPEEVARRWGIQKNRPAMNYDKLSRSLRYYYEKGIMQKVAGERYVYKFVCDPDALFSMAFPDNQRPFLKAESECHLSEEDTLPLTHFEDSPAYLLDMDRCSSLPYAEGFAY
# Sequence of ELF4 (Q99607 whole entry): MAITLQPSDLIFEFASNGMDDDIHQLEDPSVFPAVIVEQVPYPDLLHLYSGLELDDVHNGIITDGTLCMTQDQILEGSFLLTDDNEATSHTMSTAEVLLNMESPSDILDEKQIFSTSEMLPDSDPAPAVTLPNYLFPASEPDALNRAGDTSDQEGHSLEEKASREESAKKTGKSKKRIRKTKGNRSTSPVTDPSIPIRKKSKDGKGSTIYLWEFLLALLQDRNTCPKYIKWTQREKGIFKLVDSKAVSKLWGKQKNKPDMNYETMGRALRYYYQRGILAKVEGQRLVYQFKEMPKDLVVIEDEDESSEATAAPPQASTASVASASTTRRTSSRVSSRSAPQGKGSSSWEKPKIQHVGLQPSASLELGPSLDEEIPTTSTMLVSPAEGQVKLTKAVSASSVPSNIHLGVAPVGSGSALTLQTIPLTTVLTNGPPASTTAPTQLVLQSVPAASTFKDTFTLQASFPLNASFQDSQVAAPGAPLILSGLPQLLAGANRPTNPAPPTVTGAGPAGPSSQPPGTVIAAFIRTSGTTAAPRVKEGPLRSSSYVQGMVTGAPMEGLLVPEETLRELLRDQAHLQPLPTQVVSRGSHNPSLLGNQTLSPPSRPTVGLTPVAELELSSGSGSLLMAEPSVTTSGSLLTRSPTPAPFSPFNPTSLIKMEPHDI
# Sequence of HSF1 (Q00613 whole entry): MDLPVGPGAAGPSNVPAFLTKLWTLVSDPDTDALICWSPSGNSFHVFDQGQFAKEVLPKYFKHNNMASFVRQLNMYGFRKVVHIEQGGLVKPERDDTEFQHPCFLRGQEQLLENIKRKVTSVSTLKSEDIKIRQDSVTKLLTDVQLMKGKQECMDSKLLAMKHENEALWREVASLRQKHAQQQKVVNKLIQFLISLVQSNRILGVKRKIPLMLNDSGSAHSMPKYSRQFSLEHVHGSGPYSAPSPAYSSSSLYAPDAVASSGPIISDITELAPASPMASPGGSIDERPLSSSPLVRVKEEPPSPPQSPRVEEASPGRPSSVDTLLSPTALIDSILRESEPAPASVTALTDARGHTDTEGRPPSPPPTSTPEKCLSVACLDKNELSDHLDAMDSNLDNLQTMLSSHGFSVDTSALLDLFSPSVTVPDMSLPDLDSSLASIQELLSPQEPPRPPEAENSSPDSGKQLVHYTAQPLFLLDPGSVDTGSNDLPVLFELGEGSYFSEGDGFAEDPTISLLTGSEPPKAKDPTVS
sequence,measurement,setting,value
CTTCCG,binding signal,FEV,"10.5 fold enrichment (6-mer frequency, TF over GST control)"
same,binding signal,ETV5,"8.45 fold enrichment (6-mer frequency, TF over GST control)"
same,binding signal,HSF1,"1.57 fold enrichment (6-mer frequency, TF over GST control)"
same,binding signal,SPIC,"7.54 fold enrichment (6-mer frequency, TF over GST control)"
same,binding signal,ELF4,"7.4 fold enrichment (6-mer frequency, TF over GST control)"
same,binding signal,ELK4,"6.22 fold enrichment (6-mer frequency, TF over GST control)"
same,binding signal,ETV2,"7.7 fold enrichment (6-mer frequency, TF over GST control)"
same,binding signal,ELF3,"6.78 fold enrichment (6-mer frequency, TF over GST control)"
same,binding signal,CRX,"1.27 fold enrichment (6-mer frequency, TF over GST control)"
same,binding signal,ETV1,"7.97 fold enrichment (6-mer frequency, TF over GST control)"
